Unmarked numbers belong to inactive results.

The nature of this assay: ATP-based viability of Huh7 replicon cells – cell-based, CellTiter-Glo luminescence, basal, 48 h, cytotoxicity control for HCV replication inhibitor project, primary screen (AID 1143).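 Also: Huh7 hepatoma cells carrying a hepatitis C replication reporter with no stimulus; test concentration not given here.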 The note with it: higher = more signal, called active from +8 up or from −8 down. In general terms: A replicon is a self-replicating genome or part of one, used to study replication in cells.
On to `CN(C)C(=O)[C@@]1(Cc2ccccc2)COC(c2ccc(OCCCO)cc2)=N1`, for which the z-score was -2.58. On to `CO[C@H]1O[C@H](CO)[C@@H](OC(=O)CCc2ccccc2)[C@H](OC(=O)c2cc3ccccc3[nH]2)[C@H]1OC(=O)c1cc2ccccc2[nH]1`, for which the z-score is -5.71. `CN1C(=O)C2C=CC(C(O)c3cc(C(F)(F)F)cc(C(F)(F)F)c3)N(Nc3ccccc3)C2C1=O` (stereo not drawn): the z-score was -0.73. Next, `COCCOC(=O)N1C(=O)[C@@]2(c3cc(C#CCCO)ccc31)[C@H](C(N)=O)[C@H]1C(=O)O[C@H](c3ccccc3)[C@H](c3ccccc3)N1[C@@H]2c1ccc(OCCO)cc1`: -0.869; `COCCOC(=O)N1C(=O)[C@@]2(c3cc(C#Cc4ccc(OC)cc4)ccc31)[C@H](C(=O)NC[C@H](O)c1ccccc1)[C@H]1C(=O)O[C@H](c3ccccc3)[C@H](c3ccccc3)N1[C@@H]2c1ccc(OCCO)cc1`: -5.48. Consider `COCCOC(=O)N1C(=O)[C@@]2(c3cc(C#CCNC(N)=O)ccc31)[C@H](c1ccc(OCCO)cc1)N1[C@H](c3ccccc3)[C@H](c3ccccc3)OC(=O)[C@H]1[C@@H]2C(N)=O`, for which the z-score is 0.0121. For `CC(=O)NCCCC[C@@H]1NC(=O)[C@H]2C[C@@H](C(=O)NCCCCCNC(=O)CS)[C@@H](c3cccc(OCCO)c3)N2C1=O`, the z-score was 0.321. Then `O=C1O[C@H](c2ccccc2)[C@H](c2ccccc2)N2[C@H]1[C@@H](C(=O)N1CCCCCCC1)[C@]1(C(=O)Nc3ccc(C#CC4(O)CCCCCC4)cc31)[C@H]2c1ccccc1OCCO`, with -3.52.

The values above are taken from PubChem BioAssay.
